Assay results reported in PubChem BioAssay.
Unmarked numbers belong to inactive results. Calls of active or inactive are those of the source. Rule as the data show it, unless noted: active = inhibition above about 44%; inactive = the rest.

Tests used:
[1] = StAR promoter reporter inhibitors, counter-screen for LRH-1 inverse agonist project, cell-based, luminescence, high throughput (AID 651611; in the data active = inhibition above about 28%); details: StAR promoter luciferase reporter counterscreen, at 3.6 µM, active compounds read high
[2] = biological target: Nuclear receptor subfamily 5 group A member 2 (Homo sapiens) (UniProt O00482); test: LRH-1 (NR5A2) inverse agonists, retest, confirmation, cell-based, luminescence (AID 651613; in the data active = inhibition above about 42%;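 also: HEK293T cells co-transfected with LRH-1 and StAR promoter luciferase reporter; 0% = vehicle wells and 100% = parental cells lacking receptor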); details: cell-based LRH-1 luciferase reporter, inverse agonism; at 3.6 µM; active compounds read high
Sequence of Nuclear receptor subfamily 5 group A member 2 (Homo sapiens) (O00482 whole entry, looked up): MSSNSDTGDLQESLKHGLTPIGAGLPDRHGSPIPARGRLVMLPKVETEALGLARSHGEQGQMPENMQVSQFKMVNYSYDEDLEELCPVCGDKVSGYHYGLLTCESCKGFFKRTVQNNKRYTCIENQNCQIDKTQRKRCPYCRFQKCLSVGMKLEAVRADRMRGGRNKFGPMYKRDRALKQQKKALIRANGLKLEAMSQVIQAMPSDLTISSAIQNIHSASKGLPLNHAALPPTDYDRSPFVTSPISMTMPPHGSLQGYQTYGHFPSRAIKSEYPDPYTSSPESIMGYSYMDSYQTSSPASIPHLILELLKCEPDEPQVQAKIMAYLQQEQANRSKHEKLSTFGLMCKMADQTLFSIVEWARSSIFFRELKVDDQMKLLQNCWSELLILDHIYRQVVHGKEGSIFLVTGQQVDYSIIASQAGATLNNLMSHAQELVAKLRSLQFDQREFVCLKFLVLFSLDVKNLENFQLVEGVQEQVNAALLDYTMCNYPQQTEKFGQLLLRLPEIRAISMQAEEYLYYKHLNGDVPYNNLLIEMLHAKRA

[3] = biological target: Steroidogenic factor 1 (Homo sapiens) (UniProt Q13285); test: SF1 (NR5A1) inverse agonists, counter-screen for LRH-1 inverse agonist project, cell-based, luminescence, high throughput (AID 651614); details: cell-based SF1 luciferase reporter, at 3.6 µM, active compounds read high;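 also: cells cotransfected with StAR promoter reporter and SF1 expression vector; 0% = vehicle on cells with receptor and 100% = vehicle on cells lacking receptor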
Sequence of Steroidogenic factor 1 (Homo sapiens) (Q13285 whole entry, looked up, the tested form may be a part): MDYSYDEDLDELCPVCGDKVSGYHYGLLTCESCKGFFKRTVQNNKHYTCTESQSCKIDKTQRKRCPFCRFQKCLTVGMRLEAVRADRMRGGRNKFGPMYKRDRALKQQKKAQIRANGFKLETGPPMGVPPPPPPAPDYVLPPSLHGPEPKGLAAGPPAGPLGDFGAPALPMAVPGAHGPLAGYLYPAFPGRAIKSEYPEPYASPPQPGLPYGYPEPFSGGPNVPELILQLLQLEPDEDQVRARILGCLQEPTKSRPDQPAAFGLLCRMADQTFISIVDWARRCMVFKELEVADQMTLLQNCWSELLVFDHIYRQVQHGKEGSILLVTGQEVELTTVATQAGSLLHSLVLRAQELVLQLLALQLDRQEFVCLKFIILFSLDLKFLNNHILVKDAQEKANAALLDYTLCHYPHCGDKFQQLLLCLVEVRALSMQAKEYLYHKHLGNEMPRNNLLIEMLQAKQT

[4] = VP16 transactivation reporter inhibitors, counter-screen for LRH-1 inverse agonist project, cell-based, luminescence, high throughput (AID 651615; in the data active = inhibition above about 33%); details: Gal4-VP16 luciferase reporter cells, at 3.6 µM, active compounds read high

Row | SMILES | inhibition [1] | inhibition [2] | inhibition [3] | inhibition [4]
1 | O=C(CSc1nccc(=O)[nH]1)Nc1ccc(N2CCOCC2)cc1 | 4.42% | 61.3% (active) | 47.8% (active) | -3.99%
2 | Cc1nc2ccccc2n1Cc1ccc(Cl)cc1 | 8.73% | 56.1% (active) | 54.1% (active) | 47% (active)
3 | COC(=O)c1ccc(NC(=O)CSc2nncn2-c2cccnc2)cc1 | -6.12% | 44.6% (active) | 34.3% | 0.63%
4 | CNc1nc2sc3c(c2c(=O)n1C)CC(C)(C)SC3 | 2.32% | 34.9% | 45.6% (active) | -1.52%
5 | O=C(Nc1ccc(F)cc1)c1oc2ccccc2c1NC(=O)C1CC1 | 24.4% | 50.9% (active) | 62.2% (active) | 3.97%
6 | Cc1nn(C)c(C)c1CN(Cc1nc(CCC(C)C)no1)C(C)C | 20.7% | 59.6% (active) | 54.2% (active) | 52.8% (active)
7 | Cc1cccnc1NC(=O)c1ccc([N+](=O)[O-])o1 | 12.3% | 52.7% (active) | 57.8% (active) | 1.88%
